Compounds without any hit were thinned out: in the full panel of roughly 83,000, 20% have a hit.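 48-hour exposure, single concentration, 96-well plates; percent growth endpoint where 0 means no net growth. Active: below 10.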 The source made the active and inactive calls.
What follows are molecules tested on SK-MEL-5 melanoma (assay: NCI-60 one-dose screen, 48 h (100 = growth as untreated, 0 = no growth, -100 = all killed)). Conditions: 10 µM unless noted.
Procedure: Growth inhibition of the SK-MEL-5 human tumor cell line is measured as a screen for anti-cancer activity. Cells are grown in 96 well plates and exposed to the test compound for 48 hours. Compounds are tested at a single concentration, which is 10^-5 M for most compounds. The reported endpoint is percent growth (GI% or GIPRCNT), where numbers from 0 - 100% represent growth inhibition, and numbers from -100% - 0 represent cell death. For example, a value of 40 represents 60% growth inhibition. A value of 0 means no net growth occurred over the course of the experiment. A value of -40 indicates 40% of cells at the beginning of the experiment died by the end of the experiment. A value of -100 means all cells are dead at the end of the experiment.
NCI-60 Human Tumor Cell Lines Screen was performed using the standard one-dose NCI protocol, which is described in more detail at https://dtp.cancer.gov/discovery_development/nci-60/default.htm.
Compounds with GIPRCNT values below 10 were considered active. Activity score was based on GIPRCNT using the following formula: […]
Score is 0 for GIPRCNT values of 100 or above, 50 for GIPRCNT values of 0, and 100 for GIPRCNT values of -100.

| Structure (SMILES) | growth |
| --- | --- |
| O=C(CSc1nnc(-c2cccs2)n1-c1ccccc1)Nc1ccccc1F | 91.2% (inactive) |
| COc1ccc([C@H]2C(=O)N(c3cc(OC)c(OC)c(OC)c3)[C@@H]2c2ccc(OC)c(O)c2)cc1 | -23% (active) |
| Cc1ccc(Nc2nc(SC(C)C)nc(-c3ccccc3)c2C#N)cc1 | 83.5% (inactive) |
| COc1cc(-c2nc(-c3ccccc3)[nH]c2-c2ccnc(NCCCNS(=O)(=O)c3ccc(C)cc3)n2)ccc1F | 84.4% (inactive) |
| Clc1ccc2c(N/N=C/c3c[nH]c4ccccc34)ccnc2c1 | -98.4% (active) |
| COc1ccc(OC)c(NC(=O)CCCCCCNC(=O)C(O)(O)C(F)(F)F)c1 | 16.6% (inactive) |
| Brc1ccc(-c2cc(-c3ccc4c(c3)OC=CO4)n[nH]2)s1 | 89.4% (inactive) |
| C#C[C@]1(O)CC[C@H]2[C@@H]3CC=C4c5sc(Nc6ncccc6C)nc5CC[C@]4(C)[C@H]3CC[C@@]21C | 5.96% (active) |
| CN1CCN(c2ccc(C(=O)/C=C/c3cc(F)cc(C(F)(F)F)c3)cc2)CC1 | 71.3% (inactive) |
| CN(C)CCCOc1ccc(C(=C(c2ccccc2)C2CCCC2)c2ccc(OCCCN(C)C)cc2)cc1 | -95.7% (active) |
| Cc1ccc2c(n1)C(=O)C(Cl)=C(Nc1ccc(C(=O)OC(C)(C)C)cc1)C2=O | 87.6% [9.25 µM] (inactive) |
| COc1ccc2c(c1)C=CC1(O2)Oc2ccc(OC)cc2C=C1C (stereo not given) | 24.9% (inactive) |
| O=c1c2cc(-c3ccc(F)cc3F)ccc2n(O)c(=O)n1-c1cccc(C(F)(F)F)c1 | -59.7% (active) |
| CN1CCN(Cc2ccc(NC(=O)c3cncc(C#Cc4cnc5ccc(OCC6COC6)nn45)c3)cc2C(F)(F)F)CC1 | -97% (active) |
| CC[C@]12CC(C(=O)OC)=C3Nc4ccccc4[C@@]34CCN(C14)[C@@H]1c3cc4c(cc3O[C@@H]1[C@H]2O)NC1=C(C(=O)OC)C[C@@]2(CC)C3N(CC[C@@]143)C[C@H]1O[C@H]12 (stereo not given in full) | -75.7% (active) |
| CS(=O)(=O)c1nccc(-c2c(-c3cccc(OCc4ccc(Cl)c(C(F)(F)F)c4)c3)nc3sccn23)n1 | 97.2% (inactive) |
| Brc1ccc2[nH]cc(-c3nn4cc(-c5nccs5)nc4s3)c2c1 | 73.1% (inactive) |
| Cc1ccc2c(n1)C(=O)C(Cl)=C(Nc1cccc(C(=O)OC(C)(C)C)c1)C2=O | 88.1% (inactive) |
| COC(=O)[C@@H](Cc1c[nH]c2ccccc12)NC(=O)CCCCOc1cc(O)c2c(=O)cc(-c3ccccc3)oc2c1 | -97.8% (active) |
| O=C(CCCCCCN1CC(=O)N2[C@@H](c3ccc(Cl)s3)c3[nH]c4ccccc4c3C[C@H]2C1=O)NO | 19.7% (inactive) |

| Structure (SMILES) | growth |
| --- | --- |
| O=S(=O)(Oc1ccc(-c2cn3ccoc3n2)cc1)c1cccc(C(F)(F)F)c1 | 96.1% (inactive) |
| O=C(/C=C/c1ccc(F)cc1)Nc1cccc2cccnc12 | 98.7% (inactive) |
| O=c1c2ccccc2cc2n1CCN=C2c1ccccc1 | 99.5% (inactive) |
| C#C[C@]1(O)CC[C@H]2[C@@H]3CC=C4c5sc(Nc6ccc(C)cn6)nc5CC[C@]4(C)[C@H]3CC[C@@]21C | -93.1% (active) |
| CCCCCC[n+]1ccc(SCC(=O)n2ccc3ccccc32)c2ccccc21 | 88.7% (inactive) |
| CCOC(=O)C1=C(C)NC(C)=C(C(=O)OC(C)C)C1c1cccc(C#N)c1 (stereo not given) | 99.6% (inactive) |
| N#C/C(=N\Nc1ccc(F)cc1)C(=O)Nc1cc(-c2ccccc2)nn1-c1ccccc1 | -51.4% (active) |
| N/C(=N\C(N)=N\c1nc2ccccc2s1)c1ccc(Cl)cc1 | 99.7% (inactive) |
| Cc1ccc(C(=O)CSc2nnc(-c3ccc(-c4ccc(Cl)cc4)nc3C)o2)cc1 | 95% (inactive) |
| C#C[C@]1(O)CC[C@H]2[C@@H]3CC=C4c5sc(Nc6cccc(F)c6)nc5CC[C@]4(C)[C@H]3CC[C@@]21C | 42.6% (inactive) |
| C#C[C@]1(O)CC[C@H]2[C@@H]3CC=C4c5sc(Nc6cc(Cl)ccc6OC)nc5CC[C@]4(C)[C@H]3CC[C@@]21C | -43.9% (active) |
| N#C/C(=C\c1ccc(-c2ccc(Cl)cc2)o1)C(=O)Nc1ncc(Cc2ccc(Br)cc2)s1 | 51.9% (inactive) |
| CCCc1[nH]c(-c2cc(N)ccc2Cl)c2c1C(=O)CCCC2 | 98.1% (inactive) |
| CCCCc1nc2c(N)nc3ccccc3c2n1Cc1ccc(OC)cc1 | 47.3% (inactive) |
| Oc1[nH]c2ccc(Cl)cc2c1N=Nc1nc(N=Nc2c(O)[nH]c3ccc(Cl)cc23)nc(N2CCCCC2)n1 | 87% (inactive) |
| Cc1ccc(C)c(NC2=C(Cl)C(=O)c3nc(C)ccc3C2=O)c1 | -96.8% (active) |
| O=C(CCCCCCNC(=O)C(O)(O)C(F)(F)F)Nc1ccc(Cl)cc1 | -28% (active) |
| O=C(/C=C/c1ccccc1)c1cccc(O)c1 | 96.9% (inactive) |
| CC1=C(C)C(=O)C(Nc2ccc3c(c2)OCO3)=C(Br)C1=O | 90.2% (inactive) |
| COc1ccc(/C(=N\NC(N)=S)c2ccc(Cl)cc2)cc1OC | 21.9% (inactive) |

From PubChem BioAssay (NCI)
